The supplement of paper PMC8699584
± gives the standard deviation of the averaged measurements.

Assays:
Molm13 = assay: cell viability relative to DMSO control (bortezomib = 0%); higher = less growth inhibition; settings: 10 nM; 72 h
Procedure, shortened: (§1)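 Each plate's values were converted to percentages by linear regression, taking DMSO-treated cells as 100% and positive-control-treated cells as 0%. These plates were 384-well plates of 679 approved and investigational compounds at a single 10 nM dose, onto which acute myeloid leukemia cells were dispensed at 1000 cells per well in 50 µL for 72 h, in duplicate. Cell viability came from CellTiter-Glo luminescence on an EnVision reader.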

Mv4-11 = assay: as above; settings: 10 nM; 72 h
Procedure, shortened: as §1

Compound | cell viability (Molm13) | cell viability (Mv4-11)
CC(=O)CC(c1ccccc1)c1c(O)c2ccccc2oc1=O (configuration not stated) [Warfarin] | 109 ± 8.2% | 103 ± 7%
CN(C)C/C=C/C(=O)Nc1ccc(C(=O)Nc2cccc(Nc3ncc(Cl)c(-c4c[nH]c5ccccc45)n3)c2)cc1 | 88 ± 18% | 95.3 ± 1.1%
O=c1oc2c(O)c(O)cc3c(=O)oc4c(O)c(O)cc1c4c23 [Ellagic acid] | 92.5 ± 28% | 99.5 ± 11%
Cc1oncc1C(=O)Nc1ccc(C(F)(F)F)cc1 [Leflunomide] | 91.3 ± 23% | 118 ± 29%
O=C(O)c1c[nH]c2c(ccc3ccccc32)c1=O | 87 ± 11% | 106 ± 6.8%
CC(CCc1ccccn1)(CCc1ccccn1)C(=O)c1ccccc1 | 112 ± 14% | 109 ± 12%
Cn1cc(-c2cnn3c(N)c(Br)c([C@@H]4CCCNC4)nc23)cn1 | 92.5 ± 4.6% | 104 ± 4.8%
COc1ccc(CNc2nc(N(CCO)CCO)nc3c2ncn3C(C)C)cc1 | 102 ± 7% | 104 ± 8.2%
COc1ccc(C=C(C#N)c2cccnc2)cc1OC | 100 ± 14% | 103 ± 0.99%
Nc1ccn([C@@H]2O[C@H](CO)[C@@H](O)C2(F)F)c(=O)n1 [Gemcitabine] | -0.99 ± 5.6% | -5.76 ± 18%
C=CC(=O)Nc1cccc(C)c1Nc1ncc2cc(-c3c(Cl)c(OC)cc(OC)c3Cl)ccc2n1 | 112 ± 22% | 112 ± 1.2%
